The whole screen tested about 39,000 compounds, of which about 1,500 (3.8%) were called active. Only a selection was taken, and actives are over-represented in it overall.

The test system of the assay is HSkMC (human skeletal muscle cells). Nature of the assay: cytotoxicity call (relative viability < 0.9). The settings on record: 10 µM.
In the case of `C[C@@H]1CCCCO[C@@H](CN(C)C(=O)Nc2ccccc2)[C@@H](C)CN([C@H](C)CO)C(=O)c2cc(NC(=O)Nc3ccccc3)ccc2O1`, the cytotoxicity call is “inactive”. The value for `CC[C@@H](C)CCCCC(=O)N[C@@H](CCN)C(=O)N[C@H](C(=O)N[C@@H](CCN)C(=O)N[C@H]1CCNC(=O)[C@H]([C@@H](C)O)NC(=O)[C@H](CCN)NC(=O)[C@H](CCN)NC(=O)[C@H](CC(C)C)NC(=O)[C@@H](Cc2ccccc2)NC(=O)[C@@H](CCN)NC1=O)[C@@H](C)O` was “inactive”.

In the case of `C[C@H](CO)N1C[C@H](C)[C@@H](CN(C)S(=O)(=O)c2cn(C)cn2)Oc2cc(C3=CCCC3)ccc2S1(=O)=O`, the cytotoxicity call is “inactive”. Regarding `COc1ccc(CN(C)C[C@@H]2OCCCC[C@H](C)Oc3ccc(NC(=O)Nc4ccc(C(F)(F)F)cc4)cc3C(=O)N([C@H](C)CO)C[C@@H]2C)cc1`, the cytotoxicity call was “active”. Regarding `Cc1ccc(S(=O)(=O)Nc2ccc3c(c2)C(=O)N([C@H](C)CO)C[C@H](C)[C@H](CN(C)S(=O)(=O)c2ccc(F)cc2)OCCCC[C@H](C)O3)cc1`, the cytotoxicity call is “inactive”.

On to `C[C@H](CO)N1C[C@H](C)[C@@H](CN(C)C(=O)Nc2ccccc2F)Oc2ncc(Br)cc2C1=O`, for which the cytotoxicity call is “inactive”. On to `COc1ccc2c3c([nH]c2c1)[C@H](CO)N(C[C@]13CCN(CC1)CC1CCCCC1)C(=O)Nc1c(noc1C)C`, for which the cytotoxicity call was “inactive”.

As for `Cc1ccc(S(=O)(=O)N(C)C[C@@H]2Oc3ccc(NC(=O)Nc4ccc(C(F)(F)F)cc4)cc3C(=O)N([C@H](C)CO)C[C@H]2C)cc1`, the cytotoxicity call is “inactive”. Next, `O=C(C[C@@H]1C[C@@H]2c3cc(NC(=O)Nc4ccc(C(F)(F)F)cc4)ccc3O[C@@H]2[C@@H](CO)O1)NCCc1ccccc1`: “inactive”.

`COCC(=O)N1C[C@@H](C)[C@@H](OC)CN(C)C(=O)c2cc(NC(=O)c3ccc(F)cc3)ccc2OC[C@H]1C`: the cytotoxicity call was “inactive”.

For the compound `C[C@@H]1CN([C@@H](C)CO)C(=O)c2cccc(NC(=O)Nc3ccc(C(F)(F)F)cc3)c2O[C@H]1CN(C)C(=O)Nc1ccc(C(F)(F)F)cc1`, the cytotoxicity call is “inactive”.

In the case of `C[C@@H]1CCCCO[C@H](CN(C)Cc2ccccc2)[C@@H](C)CN([C@@H](C)CO)C(=O)c2cc(NC(=O)CCC(F)(F)F)ccc2O1`, the cytotoxicity call was “inactive”. On to `CCOc1ccc(S(N)(=O)=O)cc1`, for which the cytotoxicity call was “inactive”. The value for `Cc1onc(-c2ccccc2)c1C(=O)NC1C(=O)N2C1SC(C)(C)C2C(=O)[O-].[Na+]` (stereo unspecified) was “inactive”; that for `C[C@@H]1CN([C@H](C)CO)C(=O)Cc2cc(NC(=O)Nc3ccc(C(F)(F)F)cc3)ccc2O[C@H]1CN(C)S(C)(=O)=O` was “inactive”; that for `CC(C)NC(=O)Nc1ccc2c(c1)CC(=O)N([C@@H](C)CO)C[C@H](C)[C@H](CN(C)Cc1ccc3c(c1)OCO3)O2` was “inactive”. Next, `C[C@@H]1CCCCO[C@@H](CN(C)C(=O)Cc2ccccc2)[C@@H](C)CN([C@H](C)CO)C(=O)c2cc(NC(=O)Nc3ccc(C(F)(F)F)cc3)ccc2O1`: “inactive”. Regarding `C[C@@H]1CCCCO[C@H](CN(C)S(=O)(=O)c2ccc(Cl)cc2)[C@@H](C)CN([C@H](C)CO)C(=O)c2cc(NC(=O)Nc3ccc(C(F)(F)F)cc3)ccc2O1`, the cytotoxicity call is “active”. The value for `C[C@@H]1CN([C@@H](C)CO)C(=O)c2cc(NC(=O)NC3CCCCC3)ccc2O[C@@H](C)CCCCO[C@H]1CN(C)C(=O)Cc1ccccc1` was “inactive”. For `COc1ccc(COC[C@]23NC(=S)N(C(=O)c4ccccc4)[C@H](c4ccccc4O2)[C@H]3CO[Si](C)(C)C(C)(C)C)cc1`, the cytotoxicity call was “inactive”. On to `C[C@H]1CN([C@@H](C)CO)C(=O)c2cc(NC(=O)CCCN(C)C)ccc2O[C@H]1CN(C)C(=O)NC1CCCCC1`, for which the cytotoxicity call is “inactive”. `C[C@H](CO)N1C[C@H](C)[C@H](CN(C)Cc2ccc(C(F)(F)F)cc2)Oc2c(NC(=O)Nc3ccccc3)cccc2C1=O`: the cytotoxicity call is “inactive”. Take `O=C(C[C@@H]1CC[C@@H]2[C@H](COC[C@H](O)CN2S(=O)(=O)c2ccccc2)O1)N[C@@H]1CCN(Cc2ccccc2)C1`: the cytotoxicity call was “inactive”. The value for `Cc1ccc(S(=O)(=O)Nc2ccc3c(c2)C(=O)N([C@H](C)CO)C[C@H](C)[C@H](CN(C)C(=O)Nc2ccc(F)cc2)OCCCC[C@H](C)O3)cc1` was “inactive”; that for `C[C@H]1CN([C@@H](C)CO)C(=O)Cc2cc(NC(=O)Nc3ccc(F)cc3)ccc2O[C@H]1CN(C)Cc1ccc(Oc2ccccc2)cc1` was “active”; that for `CC(C)NC(=O)N(C)C[C@H]1Oc2ccc(NS(=O)(=O)c3cn(C)cn3)cc2C(=O)N([C@H](C)CO)C[C@@H]1C` was “inactive”. Consider `C[C@@H]1CN([C@H](C)CO)C(=O)Cc2cc(NC(=O)Nc3cccc4ccccc34)ccc2O[C@@H]1CN(C)S(=O)(=O)c1cccs1`, for which the cytotoxicity call is “inactive”. Consider `C[C@@H]1CN([C@@H](C)CO)S(=O)(=O)c2ccc(-c3cncnc3)cc2O[C@@H]1CN(C)C(=O)Cc1cccnc1`, for which the cytotoxicity call was “inactive”.

For `C[C@@H]1CN([C@@H](C)CO)C(=O)c2cc(NC(=O)Nc3ccc(F)cc3)ccc2O[C@@H]1CN(C)C(=O)Nc1ccc(C(F)(F)F)cc1`, the cytotoxicity call was “active”. Consider `O=C(C[C@H]1C[C@@H]2c3cc(NC(=O)Nc4ccc(C(F)(F)F)cc4)ccc3O[C@@H]2[C@H](CO)O1)NCc1cc(F)ccc1F`, for which the cytotoxicity call is “inactive”. `CC(C)NC(=O)Nc1ccc2c(c1)C(=O)N([C@@H](C)CO)C[C@@H](C)[C@H](CN(C)S(=O)(=O)c1cn(C)cn1)O2`: the cytotoxicity call was “inactive”. With `C[C@H](NC(=O)[C@@H]1N[C@@H]2c3ccc(-c4ccc(C(=O)N(C)C)cc4)c(=O)n3C[C@@H]2[C@H]1CO)c1ccccc1`, the cytotoxicity call was “inactive”. With `COc1ccc(NC(=O)Nc2cccc3c2O[C@H](CN(C)Cc2ccc(-c4ccccc4)cc2)[C@@H](C)CN([C@H](C)CO)C3=O)cc1`, the cytotoxicity call was “inactive”. As to `COc1ccc(S(=O)(=O)Nc2ccc3c(c2)CC(=O)N([C@H](C)CO)C[C@@H](C)[C@@H](CN(C)C)O3)cc1`, the cytotoxicity call was “inactive”. Take `C[C@H](CO)N1C[C@H](C)[C@@H](CN(C)C(=O)Nc2cccc3ccccc23)Oc2c(NC(=O)Nc3ccccc3)cccc2C1=O`: the cytotoxicity call was “inactive”. Take `C[C@@H]1CCCCO[C@H](CN(C)CC2CCCCC2)[C@H](C)CN([C@H](C)CO)C(=O)c2cc(NC(=O)c3ccccc3)ccc2O1`: the cytotoxicity call is “inactive”. Take `C[C@H]1CN([C@@H](C)CO)C(=O)c2cc(NC(=O)C3CC3)ccc2O[C@H]1CN(C)S(=O)(=O)c1ccc(Cl)cc1`: the cytotoxicity call is “inactive”. The value for `Cc1ccc(S(=O)(=O)Nc2cccc3c2O[C@@H](CN(C)Cc2ccc(Oc4ccccc4)cc2)[C@@H](C)CN([C@@H](C)CO)C3=O)cc1` was “inactive”; that for `C[C@H](CO)N1C[C@H](C)[C@@H](CN(C)S(=O)(=O)c2cn(C)cn2)Oc2ccc(NC(=O)Cn3cnnn3)cc2C1=O` was “inactive”; that for `C[C@H](CO)N1C[C@H](C)[C@@H](CN(C)Cc2ccc3c(c2)OCO3)Oc2ccc(NC(=O)Cn3cnnn3)cc2CC1=O` was “inactive”. Next, `Cc1ccccc1S(=O)(=O)N(C)C[C@@H]1Oc2ccc(NC(=O)Nc3cc(Cl)cc(Cl)c3)cc2CC(=O)N([C@@H](C)CO)C[C@@H]1C`: “active”.

(Values after the antibiotic and cytotoxicity screens of Wong et al. (2023).)
